Screening data (PubChem)
RORg inh: qHTS for inhibitors of ROR gamma transcriptional activity; Nuclear receptor ROR-gamma (Mus musculus), P51450; Potency, µM (series often up to 53.6 µM), for inactives: at the highest dose activity change, negative = inhibition, most hits filed as inhibitors; Drosophila S2 Gal4-RORgamma UAS-luciferase reporter, 20 h; actives 5.4% (n = 310,000); further: on the % scale 0 is the no-effect control and ±100 the full control effect; nearly all actives have a fitted effect of over 60% in size
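Luminescence from a UAS-regulated Photinus luciferase reporter in stably transfected Drosophila Schneider cells is measured; decreased signal marks ROR gamma inhibition. Fusion expression is induced by 700 uM copper sulfate for 20 hr.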
Sfp inh: qHTS Assay for Inhibitors of Bacillus subtilis Sfp phosphopantetheinyl transferase (PPTase); AID 1490, 2009; actives 3.5% (n = 310,000); Potency, µM, inactives show largest response in the series, negative = inhibition, actives largely listed as inhibitors; Biochemical Sfp PPTase activity, qHTS; 4'-phosphopantetheinyl transferase ffp (Bacillus subtilis), Q9F4F7;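 further: the enzyme is Sfp with the accession as filed and its product quenches rhodamine fluorescence; 0% = enzyme reaction without inhibitor and -100% = no enzyme wells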
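Fluorescence-quenching assay: 15 nM Sfp-PPTase preincubated 15 min at room temperature with compound, then 5 uM rhodamine-CoA and 12.5 uM BHQ-2-labelled YbbR peptide added. Fluorescence (ex 525/em 598 nm) read at start and after 30 min; difference gives rate.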
Epigenetic reg: Quantitative High-Throughput Screen for Regulators of Epigenetic Control. murine LDR cells, GFP reporter derepression, 30 h. Potency, µM (highest dose often 53.9 µM), inactives show top-dose GFP activation, most hits filed as activators. actives 0.2% (n = 280,000). AID 1865, 2009; further: % of control where 0% means no effect; nearly all actives have a fitted effect of over 60% in size
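Derepression of a silenced CMV-GFP reporter in murine LDR cells is scored by enumerating GFP-positive cells with a laser-scanning microplate cytometer after 30 hours of treatment at 37 C.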
VP16 counter: VP16 counterscreen qHTS for inhibitors of ROR gamma transcriptional activity. actives 3.5% (n = 310,000). Drosophila S2 Gal4-VP16 UAS-luciferase, luminescence, 20 h. Potency, µM (doses to about 53.6 µM), for inactives: top-dose activity, negative = inhibition, most hits filed as inhibitors. AID 2546, 2010;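 further: Gal4-VP16 expression switched on by copper sulfate through the metallothionein promoter; on the % scale 0 is the no-effect control and ±100 the full control effect; nearly all actives have a fitted effect of over 50% in size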
PINK1 modulator: A Quantitative High throughput Screen to Identify Chemical Modulators of PINK1 Expression; PINK1 immunofluorescence, high-content cytometry, 24 h; Potency, µM (titrated, usually from 76.6 µM), for the others: at the top dose activation (PINK1 increase), actives largely listed as activators; actives 0.2% (n = 410,000); AID 624263, 2012; active means well fitted activation curve with a large enough effect; inconclusive means small, poorly fitted or top-dose-only effect; cell line not stated here; further: % of control where 0% means no effect; nearly all actives have a fitted effect of over 65% in size
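Stable cell line, 250 cells/well, 12 h attachment; compounds pinned at 5 concentrations, 24 h; CCCP control. Fixed with nuclear dye, primary antibodies 12 h at 10 degrees C, secondary plus cell stain; laser-scanning cytometer read.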
ClpP mod: qHTS Assay for Activators of ClpP; ATP-dependent Clp protease proteolytic subunit (Bacillus subtilis (strain 168)), P80244; purified B. subtilis ClpP, FRET peptide cleavage, 20 min; Potency, µM (series often up to 57.5 µM), for the others: top-dose activity change, negative = active; actives 1.9% (n = 340,000); AID 651965, 2013; active means well fitted falling curve with a large enough effect; inconclusive means small, poorly fitted or top-dose-only effect; inactive means no such curve, though single readings can be large or run the other way; further: the source files actives as falling curves though it sought activators and does not explain the sign; nearly all actives have a fitted effect of over 65% in size
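Buffer: 100 mM Tris/HCl pH8, 100 mM KCl, 0.05% low protease BSA, 2.5% glycerol, 0.01% Tween-20. ClpP 10 microg/mL final; 20 min RT; delta FRET normalized to ADEP and DMSO controls.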
* marks the source's active call; other numbers are inactive results; ? = inconclusive; / = no result shown; [ ] = remark or other dose. This is a sample that favours compounds with a hit; in the whole collection about 8.1% have one here. Unless noted, the call rests on the fitted dose curve; in most records, active means well fitted curve in the direction sought with a large enough effect; inconclusive means small, poorly fitted or top-dose-only effect, or another doubt; inactive means no such curve, though single readings can be large; an effect the other way counts as inactive or inconclusive. Potency means the concentration at half of the fitted maximal effect.

SMILES	RORg inh	Sfp inh	Epigenetic reg	VP16 counter	PINK1 modulator	ClpP mod
Clc1cc(Cl)cc(Cl)c1	-0.8%	/	/	3.1%	/	/
C/C(=N\NC(=O)c1cccs1)c1c(O)cc(C)oc1=O	4.47µM*	22.3%	/	5.01µM*	0.2%	-1.2%
COc1cccc(N2CC(C(=O)Nc3nnc(SCC(=O)Nc4ccc(NC(C)=O)cc4)s3)CC2=O)c1 (stereo unspecified)	-4.9%	-14.4%	/	-3.6%	1.0%	-8.4%
Cc1ccc(NCC(=O)N/N=C\c2ccc[nH]2)cc1	6.31µM*	10.1%	4.0%	?	2.7%	/
O=C(N/N=C\c1ccc([N+](=O)[O-])s1)C1COc2ccccc2O1 (stereo unspecified)	3.55µM*	-6.7%	/	2.82µM*	2.5%	2.5%
CCOC(=O)N1CCN(c2cc(NCCC(=O)O)c3c4c(onc24)-c2ccccc2C3=O)CC1	-3.1%[0.365 µM]	-23.9%	0.0%	/	3.2%	0.0%
O=C(O)c1ccccc1NS(=O)(=O)c1cccc(-n2sc3ccccc3c2=O)c1	10.5%	2µM*	/	?	1.5%	/
Cc1cccc(C)c1NC(=O)c1ccc2nc(CCc3ccccc3)oc2c1	/	/	0.0%	/	2.3%	-6.6%
Cc1ccc(Cl)cc1NC(=O)c1ccc(NC(=O)N2CCSc3ncccc32)cc1	/	/	7.6%	/	-2.1%	31.6µM*
COC(=O)c1ccc(-c2ccc(/C=N/NC(=O)Cc3nnc(N)s3)o2)cc1	5.8%	56.2µM*	1.0%	13.4%	13.0%	/
Cc1ccc2nc(-c3cccc(Br)c3)cc(C(=O)NC3=NCCS3)c2c1	2.51µM*	-20.1%	0.9%	4.47µM*	6.4%	0.0%
COc1ccccc1-c1cnnc(N/N=C/c2ccc(-c3cccc(Br)c3)o2)n1	1µM*	8.2%	-1.0%	2µM*	2.8%[38.3 µM]	-0.7%
CCOc1ccc(/C=C/C(=O)Nc2cccc(C(C)=O)c2)cc1	1.12µM*	0.2%	-1.8%	4.47µM*	16.9%	1.8%
CCCC1=NN2C(=N)/C(=C\c3ccc(SCc4ccco4)o3)C(=O)N=C2S1	13.4%	56.2µM*	0.8%	3.3%	5.0%	-1.2%
COc1ccc(Br)cc1C(=O)NC(=S)Nc1ccc(Cl)c(C(=O)O)c1	?	44.7µM*	1.1%	-3.9%	-2.9%	/
CCCCN1C(=O)C(O)(CC(=O)c2ccc(C(C)(C)C)cc2)c2ccccc21 (stereo unspecified)	/	/	14.3%	/	5.0%	1.6%
CCOC(=O)c1c(NC(=O)CSc2nc3ccccc3s2)sc(C)c1C	-21.9%	0.8%	-0.9%	-3.7%	1.5%	-24.3%
COCCC(=O)N1CCCC(C(=O)c2ccc(Oc3ccccc3)cc2)C1 (stereo unspecified)	45.0%	5.0%	-1.0%	-10.2%	0.6%	/
Cc1ccc(NC(=O)CCCn2c(=S)[nH]c3ccsc3c2=O)cc1C	12.6µM*	11.2%	/	?	-0.9%	-3.2%
CSCCC(NS(=O)(=O)c1ccc2c(c1)oc(=O)n2C)C(=O)NCCc1ccc(C)cc1 (stereo unspecified)	/	/	-0.2%	/	1.7%	-2.9%
Cc1nc([N+](=O)[O-])c(Sc2nc3ccccc3[nH]2)n1Cc1ccccc1	10µM*	7.2%	0.0%	?	-0.3%	0.9%
Cc1cc(C)cc(C(=O)Nc2c(C(=O)Nc3ccccc3F)oc3ccccc23)c1	/	/	-0.9%	/	5.1%	12.6µM*
Cc1ccc(NC(=O)CCCn2c(=O)[nH]c3ccsc3c2=O)cc1	1.0%	2.6%	/	-0.8%	4.7%	?
CC1CCc2nn(CC(=O)Nc3cccc(C(F)(F)F)c3)c(=O)cc2C1 (stereo unspecified)	/	/	1.4%	/	-0.5%	1.8%
CCc1ccc2nc(Nc3nc(COC)cc(=O)[nH]3)nc(C)c2c1	-22.7%	11.5%	-1.1%	-11.1%	0.2%[38.3 µM]	-2.3%
SMILES	RORg inh	Sfp inh	Epigenetic reg	VP16 counter	PINK1 modulator	ClpP mod
CCC(=O)Nc1c(S(=O)(=O)c2ccccc2)c2nc3ccccc3nc2n1C(C)c1ccccc1 (stereo unspecified)	?	-2.0%	-1.0%	-1.5%	?	31.6µM*
Cc1ccc(S(=O)(=O)CCc2nnc(NC(=O)c3ccccn3)s2)cc1	?	1.6%	-0.8%	7.08µM*	0.5%	-3.8%
COc1ccc(-c2nc3cc(C)ccc3cc2CN(C(=O)c2ccc(C)s2)C2CC2)cc1OC	/	/	/	/	-0.7%	/
O=C(NC(=S)N1CCN(c2ccc([N+](=O)[O-])cc2)CC1)c1ccccc1	0.282µM*	17.0%	?	0.562µM*	?	/
[O-][N+]1=c2ccc(Nc3ccccc3)cc2=NC12CCCCC2	10µM*	-20.6%	-1.9%	12.6µM*	4.7%	0.2%
COc1cc2cc(C#N)c(SCC(=O)OC(C)C)nc2cc1OC	/	/	/	/	0.0%	-2.6%
Cc1nn(-c2ccccn2)c2c1-c1nc(N3CCOCC3)ncc1CC2	-2.8%	44.7µM*	-2.1%	0.2%	-3.0%	2.5%
COc1ccc(C(CC(=O)NCc2ccc(Cl)cc2)N2Cc3ccccc3C2=O)cc1OC (stereo unspecified)	/	/	-4.3%	/	0.7%	3.2%
CNC(=O)c1[nH]cnc1C(=O)Nc1ccccc1	/	/	/	/	-1.3%	-1.5%
Cc1ccn2cc(-c3cc4ccccc4oc3=O)nc2c1	2.51µM*	-0.9%	0.0%	?	0.8%	-1.2%
CC(=O)N1CC=C2C(C#N)=C(N)C(C#N)(C#N)C(CCc3ccccc3)C2C1 (stereo unspecified)	-8.8%	-11.8%	-1.0%	17.8%	1.6%	-3.8%
COc1ccc(CCNC(=O)CCCn2c(=O)c3ccccc3n(CC(=O)Nc3ccc(C)cc3Cl)c2=O)cc1OC	/	/	-0.9%	/	0.5%	-4.1%
CN(C)c1cccc(C(=O)NNC(=S)NC2CC3CCC2C3)c1 (stereo unspecified)	3.98µM*	12.0%	-1.5%	-14.0%	2.2%	-4.4%
O=C(CCN1C(=O)/C(=C/c2ccccc2)SC1=S)NNC(=O)c1ccncc1	-6.4%	-7.6%	-2.5%	-7.5%	6.5%	/
COc1cc2[nH]c3c(N4CCN(c5ccccn5)CC4)ncnc3c2cc1OC	?	9.6%	0.0%	17.8µM*	-1.2%	?
O=C(NNc1nc2c(F)cccc2s1)C1COc2ccccc2O1 (stereo unspecified)	1.9%	0.9%	-3.5%	-1.5%	0.4%	/
Cc1ccc(N2C(=O)C3C4C=CC(CNC(=S)N5CCN(c6ccccn6)CC5)(O4)C3C2=O)cc1 (stereo unspecified)	?	28.2µM*	-0.3%	-27.1%	4.8%	-17.2%
Nc1nc(N2CCN(Cc3ccccc3)CC2)n[nH]1	-0.3%	-8.7%	4.7%[10.1 µM]	-2.8%[10 µM]	-2.2%	/
COc1ccccc1CNCc1cc(OC)c(OC)cc1OC	-24.7%	13.1%	-1.1%	-1.3%	1.8%[38.3 µM]	-1.7%
